{"source": "the supplement of paper PMC8728848", "binders": {"B1": {"name": "PX14343I-pdi-501-30-501 (Parabacteroides distasonis) (protein)", "chain": "SDQYSTETFWKTKEHASAGIMGCYNALKLWRSLHTMEFDMLTANAMPYNEANGTQAIGKGEHLSTTALIGSLWKNCYVGIGRTNTFIANVGGVDMDESEKAKMVGEAKFLRAFYYLSLVDKFGGVPLIIDAPNADEQAELPRNSKEEVVNQIVKDLEEAAAVLPDTYASSDLGRATKGAALALKARTLLYNSRWAEAAQAAKQVMESGVYQLFNDYRHFFSEDNKYNCEVIFDIEAKLPEYPTDYDQNIWRLNRPAPLKELVDTYLCVDGKTIEESPLYDPTRPYENRDPRLLKSIVCIGYPYLGKTITKEDVATTGFGVKKYTSYEDDVTIPLVERSAFNFILIRYAEVLLTYAEAQNEASGPDQSVYDAINQLRRRPDINMPEVPKGLTKDQMREVIRRERRIELTFEGLYYSDILRWKTAEKENNGMMHNYEGIEVVKRSFNPKRDYLWPIPYNQTVLNPNLEQNPNWD"}}, "assay_in_all_cases": "glycan array binding signal (z-score within array); higher = stronger binding", "conditions_in_all_cases": "glycan notation: IUPAC condensed, linker removed", "key": {"[1]": {"biological_target": "Gal(b1-4)GlcNAc(b1-2)Man(a1-3)[Man(a1-6)]Man(b1-4)GlcNAc(b1-4)GlcNAc", "procedure,_shortened": "(§1)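 Glycan array data came from 3228 arrays in the Consortium for Functional Glycomics database, and only arrays with an available protein sequence were kept. Glycan names were put into IUPAC-condensed notation, and columns mapping to the same glycan were averaged. The binding signal is a within-array Z-score, averaged across arrays of one protein sequence run at different concentrations or buffers and across linkers. A negative Z-score can be read as non-binding.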"}, "[2]": {"biological_target": "Gal(b1-4)GlcNAc(b1-2)[Gal(b1-4)GlcNAc(b1-6)]Man(a1-6)[GlcNAc(b1-4)][Gal(b1-4)GlcNAc(b1-2)Man(a1-3)]Man(b1-4)GlcNAc(b1-4)GlcNAc", "procedure,_shortened": "as §1"}, "[3]": {"biological_target": "Gal(b1-4)GlcNAc(b1-3)Gal(b1-3)GalNAc", "procedure,_shortened": "as §1"}, "[4]": {"biological_target": "Gal(b1-4)GlcNAc(b1-3)Gal(b1-4)GlcNAc(b1-2)Man(a1-3)[Gal(b1-4)GlcNAc(b1-3)Gal(b1-4)GlcNAc(b1-2)Man(a1-6)]Man(b1-4)GlcNAc(b1-4)GlcNAc", "procedure,_shortened": "as §1"}, "[5]": {"biological_target": "Gal(b1-4)GlcNAc(b1-3)Gal(b1-4)GlcNAc(b1-3)Gal(b1-4)GlcNAc(b1-3)Gal(b1-4)GlcNAc(b1-3)Gal(b1-4)GlcNAc(b1-2)[Gal(b1-4)GlcNAc(b1-3)Gal(b1-4)GlcNAc(b1-3)Gal(b1-4)GlcNAc(b1-3)Gal(b1-4)GlcNAc(b1-3)Gal(b1-4)GlcNAc(b1-6)]Man(a1-6)[Gal(b1-4)GlcNAc(b1-3)Gal(b1-4)GlcNAc(b1-3)Gal(b1-4)GlcNAc(b1-3)Gal(b1-4)GlcNAc(b1-3)Gal(b1-4)GlcNAc(b1-2)Man(a1-3)]Man(b1-4)GlcNAc(b1-4)[Fuc(a1-6)]GlcNAc", "procedure,_shortened": "as §1"}, "[6]": {"biological_target": "Gal(b1-4)GlcNAc(b1-3)[Gal(b1-4)GlcNAc(b1-6)]Gal(b1-4)GlcNAc", "procedure,_shortened": "as §1"}, "Gal3S(b1-4)Glc": {"biological_target": "Gal3S(b1-4)Glc", "procedure,_shortened": "as §1"}, "Gal6S(b1-3)GlcNAc": {"biological_target": "Gal6S(b1-3)GlcNAc", "procedure,_shortened": "as §1"}, "[7]": {"biological_target": "GalNAc(a1-3)GalNAc(b1-3)Gal(a1-4)Gal(b1-4)Glc", "procedure,_shortened": "as §1"}, "GalNAc(b1-3)GalNAc": {"biological_target": "GalNAc(b1-3)GalNAc", "procedure,_shortened": "as §1"}, "[8]": {"biological_target": "GalNAc(b1-4)GlcNAc(b1-2)Man(a1-3)[GalNAc(b1-4)GlcNAc(b1-2)Man(a1-6)]Man(b1-4)GlcNAc(b1-4)GlcNAc", "procedure,_shortened": "as §1"}, "Glc(a1-6)Glc(a1-6)Glc": {"biological_target": "Glc(a1-6)Glc(a1-6)Glc", "procedure,_shortened": "as §1"}, "Glc(b1-6)Glc": {"biological_target": "Glc(b1-6)Glc", "procedure,_shortened": "as §1"}, "[9]": {"biological_target": "GlcNAc(a1-4)Gal(b1-4)GlcNAc(b1-3)Gal(b1-4)[Fuc(a1-3)]GlcNAc(b1-3)Gal(b1-4)[Fuc(a1-3)]GlcNAc", "procedure,_shortened": "as §1"}, "[10]": {"biological_target": "GlcNAc(b1-3)Gal(b1-4)GlcNAc(b1-2)Man(a1-3)[GlcNAc(b1-3)Gal(b1-4)GlcNAc(b1-2)Man(a1-6)]Man(b1-4)GlcNAc(b1-4)[Fuc(a1-6)]GlcNAc", "procedure,_shortened": "as §1"}, "[11]": {"biological_target": "GlcNAc(b1-3)Gal(b1-4)GlcNAc(b1-3)Gal(b1-4)GlcNAc(b1-2)[GlcNAc(b1-3)Gal(b1-4)GlcNAc(b1-3)Gal(b1-4)GlcNAc(b1-6)]Man(a1-6)[GlcNAc(b1-3)Gal(b1-4)GlcNAc(b1-3)Gal(b1-4)GlcNAc(b1-2)Man(a1-3)]Man(b1-4)GlcNAc(b1-4)[Fuc(a1-6)]GlcNAc", "procedure,_shortened": "as §1"}, "Man(a1-2)Man(a1-3)Man": {"biological_target": "Man(a1-2)Man(a1-3)Man", "procedure,_shortened": "as §1"}, "[12]": {"biological_target": "Man(a1-3)[Man(a1-6)]Man(a1-6)[Man(a1-2)Man(a1-3)]Man(b1-4)GlcNAc(b1-4)GlcNAc", "procedure,_shortened": "as §1"}, "Man(b1-4)GlcNAc": {"biological_target": "Man(b1-4)GlcNAc", "procedure,_shortened": "as §1"}, "[13]": {"biological_target": "Neu5Ac(a2-3)Gal(b1-3)GalNAc6S", "procedure,_shortened": "as §1"}, "[14]": {"biological_target": "Neu5Ac(a2-3)Gal(b1-4)GlcNAc(b1-2)Man(a1-3)[Neu5Ac(a2-3)Gal(b1-4)GlcNAc(b1-2)Man(a1-6)]Man(b1-4)GlcNAc(b1-4)GlcNAc", "procedure,_shortened": "as §1"}, "[15]": {"biological_target": "Neu5Ac(a2-6)Gal(b1-4)GlcNAc(b1-3)Gal(b1-4)GlcNAc(b1-3)Gal(b1-4)GlcNAc(b1-2)Man(a1-3)[Neu5Ac(a2-6)Gal(b1-4)GlcNAc(b1-3)Gal(b1-4)GlcNAc(b1-3)Gal(b1-4)GlcNAc(b1-2)Man(a1-6)]GalNAc", "procedure,_shortened": "as §1"}, "[16]": {"biological_target": "Neu5Ac(a2-6)Gal(b1-4)GlcNAc(b1-3)Gal(b1-4)GlcNAc(b1-6)[Gal(b1-3)]GalNAc", "procedure,_shortened": "as §1"}, "[17]": {"biological_target": "Neu5Ac(a2-8)Neu5Ac(a2-3)Gal(b1-4)GlcNAc", "procedure,_shortened": "as §1"}, "[18]": {"biological_target": "Neu5Ac(a2-8)Neu5Gc(a2-3)Gal(b1-4)GlcNAc", "procedure,_shortened": "as §1"}}, "note": "Shown is part of a subset that was picked to be rich in the strongest signals."}
{"binder": "B1", "values": [{"measurement": "glycan array binding signal (z-score)", "setting": "[1]", "value": -0.562}, {"measurement": "glycan array binding signal (z-score)", "setting": "[2]", "value": -0.439}, {"measurement": "glycan array binding signal (z-score)", "setting": "[3]", "value": -0.11}, {"measurement": "glycan array binding signal (z-score)", "setting": "[4]", "value": 1.61}, {"measurement": "glycan array binding signal (z-score)", "setting": "[5]", "value": 1.86}, {"measurement": "glycan array binding signal (z-score)", "setting": "[6]", "value": -0.2}, {"measurement": "glycan array binding signal (z-score)", "setting": "Gal3S(b1-4)Glc", "value": 0.301}, {"measurement": "glycan array binding signal (z-score)", "setting": "Gal6S(b1-3)GlcNAc", "value": 0.19}, {"measurement": "glycan array binding signal (z-score)", "setting": "[7]", "value": 0.12}, {"measurement": "glycan array binding signal (z-score)", "setting": "GalNAc(b1-3)GalNAc", "value": 1.96}, {"measurement": "glycan array binding signal (z-score)", "setting": "[8]", "value": -0.398}, {"measurement": "glycan array binding signal (z-score)", "setting": "Glc(a1-6)Glc(a1-6)Glc", "value": 0.049}, {"measurement": "glycan array binding signal (z-score)", "setting": "Glc(b1-6)Glc", "value": -0.768}, {"measurement": "glycan array binding signal (z-score)", "setting": "[9]", "value": 1.69}, {"measurement": "glycan array binding signal (z-score)", "setting": "[10]", "value": 4.66}, {"measurement": "glycan array binding signal (z-score)", "setting": "[11]", "value": 1.77}, {"measurement": "glycan array binding signal (z-score)", "setting": "Man(a1-2)Man(a1-3)Man", "value": 0.611}, {"measurement": "glycan array binding signal (z-score)", "setting": "[12]", "value": 0.28}, {"measurement": "glycan array binding signal (z-score)", "setting": "Man(b1-4)GlcNAc", "value": -0.706}, {"measurement": "glycan array binding signal (z-score)", "setting": "[13]", "value": -0.135}, {"measurement": "glycan array binding signal (z-score)", "setting": "[14]", "value": -0.301}, {"measurement": "glycan array binding signal (z-score)", "setting": "[15]", "value": 2.21}, {"measurement": "glycan array binding signal (z-score)", "setting": "[16]", "value": 0.989}, {"measurement": "glycan array binding signal (z-score)", "setting": "[17]", "value": -0.464}, {"measurement": "glycan array binding signal (z-score)", "setting": "[18]", "value": 18.3}]}
